DUSP3 inh: blocks the human dual specificity phosphatase VHR1; 50,000 compounds, 0.7% hits; AID 1992; inhibition, % at 20 µM; recombinant VHR phosphatase, colorimetric substrate read-out; P51452; in the data active = inhibition above about 60%
Target sequence (P51452 whole entry, looked up): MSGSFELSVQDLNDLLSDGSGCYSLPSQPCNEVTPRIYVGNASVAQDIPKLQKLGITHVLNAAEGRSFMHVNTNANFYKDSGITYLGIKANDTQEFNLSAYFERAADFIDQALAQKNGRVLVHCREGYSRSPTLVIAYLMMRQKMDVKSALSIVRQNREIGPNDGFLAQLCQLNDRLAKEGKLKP
An asterisk follows results filed as active. The full list was thinned out, with hits kept by preference.

SMILES	DUSP3 inh
COC(=O)C1=C(C)N(C)C(C)=C(C(=O)OC)C1c1cccc(Cl)c1Cl	3
CC(C)(C)c1csc(NC(=O)c2ccc(Cl)c([N+](=O)[O-])c2)n1	-19
COc1ccc(Br)cc1C(=O)Nc1cc2nn(-c3ccc(C)cc3)nc2cc1C	3
Cc1ccc(C)c(NC(=S)Nc2ccc(F)cc2)c1	-4
COc1ccc2ccccc2c1C(=O)/C=C/c1cccnc1	-2
CCN(CC)C(=O)c1cc(-c2ccc(OC)cc2)nc2ccccc12	1
CCCCOn1nnc2ccc([N+](=O)[O-])cc21	-13
COc1ccc(/C=C2\SC(=S)N(CCC(=O)OC3CCCCC3)C2=O)cc1	-7
Cc1cc(OCC(=O)Nc2ccccc2CO)ccc1Br	0
CC1=NN(c2ccccc2)C(=O)/C1=C/c1c(O)n(C)c(=O)n(C)c1=O	-18
O=C1NC(=O)/C(=C\c2ccc(-c3cccc([N+](=O)[O-])c3)o2)S1	-2
O=C(O)CC(Cc1ccccc1)C(=O)O (stereo not drawn)	-4
Cc1ccccc1OCC(=O)Nc1nc(-c2ccc(Br)cc2)cs1	-16
COc1cc(C2Nc3cc(C)c(C)cc3NC3=C2C(=O)CC(C)(C)C3)cc(Br)c1OC (stereo not drawn)	2
CCN(CC)c1ccc(/C=C2\SC(=S)N(Cc3ccco3)C2=O)cc1	4
O=C(N/N=C/c1ccccc1O)c1cc(C2CC2)[nH]n1	-11
O=C1/C(=C/c2ccc(Cl)cc2)SC(=S)N1CCS(=O)(=O)O	80*
CC(C)(C)c1ccc(Cn2c(-c3nonc3N)nc3ccccc32)cc1	60*
COc1ccc(C2C3C(=O)N(c4ccc(Br)cc4)C(=O)C3N3CCCN23)cc1 (stereo not drawn)	2
Cc1ccc(/C=C(\C#N)c2nc(-c3cccc(Br)c3)cs2)o1	88*
CC(=O)NC1=NC(=O)/C(=C\c2ccc(Br)o2)S1	81*
CC(=O)Nc1ccc(C2Nc3cc(C)c(C)cc3NC3=C2C(=O)CC(C)(C)C3)cc1 (stereo not drawn)	100*
O=C1NC(=S)N(c2ccc(Cl)cc2)C(=O)/C1=C/C=C/c1ccccc1	52
CCc1ccc(CNCCc2ccc(OC)c(OC)c2)cc1	1
O=C(O)c1ccc([N+](=O)[O-])cc1C(=O)c1ccccc1	-1
SMILES	DUSP3 inh
COc1cc(/C=C2/C(=O)NC(=O)N(c3ccc(C(C)C)cc3)C2=O)cc(OC)c1O	27
O=C(Nc1cccc2ccccc12)C1CC2CCC1C2 (stereo not drawn)	0
Cc1cc(OCC(=O)Nc2nc(-c3ccccc3)cs2)ccc1Cl	82*
CCCN(CCC)C(=O)c1cnn(-c2ccccc2)c1NC(=O)c1cccc(F)c1	19
Cc1ccc(/C=C2\SC(=S)N(CCS(=O)(=O)O)C2=O)cc1	63*
c1cnc(Nc2nc(-c3cccs3)cs2)nc1	36
CC1(C)CC(=O)c2sc(NC(=O)c3ccc(C(=O)c4ccccc4)cc3)nc2C1	4
COc1cccc2cc(C(=O)Nc3ccccc3C(=O)O)c(=O)oc12	12
Fc1ccc(NC(=S)NCCN2CCOCC2)cc1	91
CCN1C(=O)/C(=C\c2ccc(-c3ccccc3Cl)o2)SC1=S	-3
O=C(CSc1nnnn1-c1ccccc1)C1CC1	-1
CCC1=NN2C(=N)/C(=C/c3ccc(-c4ccc(C)c(Cl)c4)o3)C(=O)N=C2S1	5
COc1ccc(N2C(=O)/C(=C/c3ccc(-c4ccc(C(=O)O)cc4)o3)C(=O)NC2=S)cc1	32
Cc1ccc(C(=O)NC(=S)Nc2ccc(N3CCCCC3)cc2)cc1	0
N#Cc1c(N)nc2c(c1-c1cccc(O)c1)CCCCC2	3
CC(=O)c1ccc(NC(=S)NC(NC(=O)Cc2ccccc2)C(Cl)(Cl)Cl)cc1 (stereo not drawn)	-14
CCN(CC)c1ccc(Nc2nc(-c3sc(N)nc3C)cs2)cc1	101*
COc1cccc(N2C(=O)C(=O)/C(=C(\O)c3ccccc3)C2c2ccc(OC)c(OC)c2)c1 (stereo not drawn)	-6
O=C1NC(=S)N(c2ccccc2)C(=O)/C1=C/c1ccc(-c2ccc(Cl)c(C(=O)O)c2)o1	45
Cc1cc(OCC(=O)Nc2ccccc2[N+](=O)[O-])cc(C)c1Cl	-6
O=c1[nH]c(/C=C/c2ccccc2)c([N+](=O)[O-])c(=O)[nH]1	0
C=CCN1C(=O)/C(=C\c2ccc(OCC(=O)O)c(OC)c2)C(=O)NC1=S	7
N#C/C(=C\c1ccc(-c2ccc(Br)cc2)o1)C(N)=O	-7
Cc1ccc(NC(=O)/C=C/c2ccc(Cl)cc2)c([N+](=O)[O-])c1	-12
CC(C)=C1C(=O)NN(c2ccccc2)C1=O	83*
SMILES	DUSP3 inh
O=C(O)C12C3CCCC1C32c1ccccc1 (stereo not drawn)	3
CC(=O)Nc1ccc(NC(=O)c2ccc(C(F)(F)F)cc2)cc1	-5
Cc1cc(/C=N\Nc2ccc([N+](=O)[O-])cn2)c(C)n1-c1ccc(C(=O)O)cc1	22
O=C1NN(c2ccccc2)C(=O)/C1=C\C=C\c1ccccc1	-68
O=c1/c(=C\c2ccc(OS(=O)(=O)c3cccc([N+](=O)[O-])c3)cc2)sc2nc3ccccc3n12	-10
CCCCC1(O)CC(c2ccc(OC)cc2)NC(c2ccc(OC)cc2)C1C (stereo not drawn)	-30
O=C(Nc1cccc2ccccc12)C1C(c2ccccc2)=C1c1ccccc1	100*
CC(=O)c1cccc(NC(=O)c2ccc(-c3cccc(Cl)c3)o2)c1	10
CCOC(=O)c1c(NC(=O)C2C3CCC(O3)C2C(=O)O)sc2c1CCC(CC)C2 (stereo not drawn)	0
Cc1ccc(C)n1-c1ccc(SCC(=O)O)cc1	91*
O=C1NC(=O)N(c2ccccc2)C(=O)/C1=C/c1ccc(-c2ccccc2C(=O)O)o1	8
CCOC(=O)c1ccccc1NC(=O)CN(c1ccccc1)S(=O)(=O)c1ccccc1[N+](=O)[O-]	-8
COc1ccc(CCNC(=O)c2cc3nc(-c4cccs4)cc(C(F)(F)F)n3n2)cc1OC	-12
COc1cccc(CN2CCN(C3CCCCC3)CC2)c1	-5
Cc1cc(NC(=O)c2ccc(Cl)cc2)ccc1NC(=O)c1ccccc1	-4
Cc1cc(NC(=O)c2ccncc2)no1	5
COc1ccc(C2CC(=O)C3=C(C2)Nc2ccccc2NC3c2ccc(F)c(Br)c2)cc1 (stereo not drawn)	116*
COc1cc([N+](=O)[O-])ccc1-c1ccc(/C=C2\C(=O)NC(=O)N(c3ccc(Cl)cc3)C2=O)o1	40
O=C(CSc1nsc(SCC(=O)Nc2nccs2)n1)Nc1nccs1	4
CCOc1ccc(-c2nc3sc4c(c3c(=O)[nH]2)CCCC4)cc1OCC	-1
CCN(CC)CC(=O)Nc1sc2c(c1C(N)=O)CCCC2	-38
O=C(O)/C=C/c1ccc(-c2ccc(Cl)c(Cl)c2)o1	3
Cc1cc(/C=C2\C(=O)NC(=S)N(c3ccc(Cl)cc3)C2=O)c(C)n1C	5
CCOc1cc(C(=O)Nc2sc(C(=O)N(CC)CC)c(C)c2C(=O)OC(C)C)cc(OCC)c1OCC	-8
COc1cc(C=Nc2ccc(Nc3ccccc3)cc2)ccc1OCc1ccccc1	2
Cc1ccc(C)n1-c1ccc(Cl)c(C(=O)O)c1	-6
Cc1cc(=O)[nH]c2cc(-c3ccccc3)nn12	97*
CCN1C(=O)/C(=C\c2cccc(OS(=O)(=O)c3ccc(C)cc3)c2)SC1=S	-3
S=C(NCCN1CCOCC1)Nc1ccccc1	99*
